Assay results reported in PubChem BioAssay (Tox21).
Inconclusive results are not listed. Active and inactive are the calls of the source. Unless noted, the call rests on the fitted dose curve; in most records, active means well fitted curve in the direction sought with a large enough effect in the repeat runs; inconclusive means weak or mixed curves; inactive means no such curve, though single readings can be large; an effect the other way counts as inactive or inconclusive.

Assays:
[1] = qHTS assay to identify small molecule agonists of the peroxisome proliferator-activated receptor delta (PPARd) signaling pathway - cell viability counter screen (AID 743211); further: on the % scale 0 is the no-effect control and ±100 the full control effect; nearly all actives have a fitted effect of over 55% in size
Procedure, shortened: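 Counter screen for cytotoxicity run in parallel with the PPARd reporter screen. Beta-lactamase reporter HEK293H cells exposed to compounds 17 h; ATP-based CellTiter-Glo luminescence quantified viability.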

[2] = biological target: Peroxisome proliferator-activated receptor delta (Homo sapiens) (UniProt Q03181); experiment: qHTS assay to identify small molecule agonists of the peroxisome proliferator-activated receptor delta (PPARd) signaling pathway (AID 743212; calls by dose curve;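 further: HEK293H cells with PPARd UAS beta-lactamase reporter GeneBLAzer system; on the % scale 0 is the no-effect control and ±100 the full control effect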)
Procedure, shortened: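 Beta-lactamase reporter readout: a ratiometric FRET signal from the LiveBLAzer substrate after 2 h at room temperature. Compound exposure at 37 °C in PPARδ-bla HEK293H cells driven by an upstream activator sequence.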

[3] = qHTS assay to identify small molecule antagonists of the peroxisome proliferator-activated receptor delta (PPARd) signaling pathway - cell viability counter screen (AID 743213); further: on the % scale 0 is the no-effect control and ±100 the full control effect; nearly all actives have a fitted effect of over 50% in size
Procedure, shortened: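 HEK293H cells with the PPARd UAS-bla reporter, co-treated 17 h at 37 C with compounds and L165041 (300 nM final), were lysed with CellTiter-Glo. Luminescence indicated viable cell content.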

[4] = qHTS assay to identify small molecule agonists of the farnesoid-X-receptor (FXR) signaling pathway - cell viability counter screen (AID 743218); further: on the % scale 0 is the no-effect control and ±100 the full control effect; nearly all actives have a fitted effect of over 45% in size
Procedure, shortened: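 Viability of FXR-bla HEK 293T cells is measured by ATP-based CellTiter-Glo luminescence following 16 h compound treatment at 37 C and a prior 2 h room-temperature beta-lactamase substrate step.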

[5] = qHTS assay to identify small molecule antagonists of the farnesoid-X-receptor (FXR) signaling pathway - cell viability counter screen (AID 743221; active means well fitted cell-killing curve with a large enough effect in the repeat runs, not every such curve was filed as active; further: on the % scale 0 is the no-effect control and ±100 the full control effect; nearly all actives have a fitted effect of over 50% in size)
Procedure, shortened: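 Multiplexed counter screen: viability of FXR-bla HEK 293T cells under agonist stimulation by chenodeoxycholic acid (50 uM, final) and test compound for 16 h at 37 C, measured by CellTiter-Glo luminescence in the reporter wells.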

[6] = biological target: Vitamin D3 receptor (Homo sapiens) (UniProt P11473); experiment: qHTS assay to identify small molecule agonists of the vitamin D receptor (VDR) signaling pathway (AID 743222; calls by dose curve; further: on the % scale 0 is the no-effect control and ±100 the full control effect)
Procedure, shortened: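 Fluorescence from cleaved LiveBLAzer B/G FRET substrate served as readout. VDR-bla cells had been treated 16 h at 37C with test compounds in DMSO, following a 4 h settling period, and substrate was loaded for 2 h at RT.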

[7] = qHTS assay to identify small molecule agonists of the vitamin D receptor (VDR) signaling pathway - cell viability counter screen (AID 743224); further: series mostly up to about 63 µM; on the % scale 0 is the no-effect control and ±100 the full control effect; nearly all actives have a fitted effect of over 50% in size
Procedure, shortened: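 Compounds were pin-transferred onto VDR-bla cells plated 4 h earlier; following 16 h incubation at 37C, cell viability was quantified by CellTiter-Glo luminescence after 30 min at room temperature.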

[8] = qHTS assay to identify small molecule antagonists of the vitamin D receptor (VDR) signaling pathway - cell viability counter screen (AID 743225); further: on the % scale 0 is the no-effect control and ±100 the full control effect; nearly all actives have a fitted effect of over 50% in size
Procedure, shortened: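 HEK293T VDR-bla; cpd + 1a,25-(OH)2D3 3 nM final, 16 h 37C/5% CO2; B/G FRET substrate 2 h RT; then CellTiter-Glo 30 min RT, luminescence.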

[9] = qHTS assay to identify small molecule agonists of the NFkB signaling pathway - cell viability counter screen (AID 1159515; calls by dose curve; further: series mostly up to about 61 µM; on the % scale 0 is the no-effect control and ±100 the full control effect; nearly all actives have a fitted effect of over 55% in size)
Procedure, shortened: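 Parallel cytotoxicity counter screen in ME-180 cells carrying an NFkB-response-element beta-lactamase reporter, 2,000 cells/well. Compound exposure lasted 5 hr at 37 C, 5% CO2. Cell viability was quantified by CellTiter-Glo luminescence.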

[10] = qHTS assay to identify small molecule agonists of the endoplasmic reticulum stress response signaling pathway (AID 1159516; active means well fitted activation curve with a large enough effect in the signal ratio in the repeat runs, not every such curve was filed as active; the % refers to the signal ratio; further: on the % scale 0 is the no-effect control and ±100 the full control effect)
Procedure, shortened: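 Using a HeLa line with an ESRE-driven beta-lactamase gene, agonist activity was measured by FRET substrate fluorescence (460 and 530 nm emission) after cells were treated with compounds for 5 hr at 37 C and 5% CO2.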

[11] = qHTS assay to identify small molecule agonists of the endoplasmic reticulum stress response signaling pathway - cell viability counter screen (AID 1159517; calls by dose curve)
Procedure, shortened: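 ESRE-bla HeLa cells (1,500/well) were plated overnight at 37 C and exposed to compounds for 5 hr. After the 2 hr beta-lactamase substrate read, CellTiter-Glo went into the same wells, and luminescence was read after 30 min at room temperature.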

[12] = qHTS assay to identify small molecule antagonists of the retinoid-related orphan receptor gamma (ROR-gamma) signaling pathway - cell viability counter screen (AID 1159520)
Procedure, shortened: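 Cytotoxicity was read from cellular ATP (CellTiter-Glo luminescence) after 16 hr at 37 C with 1 uM doxycycline induction. The inducer was added 2 hr after compound transfer to Tet-on ROR gamma CHO cells.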

[13] = biological target: Nuclear receptor ROR-gamma (Homo sapiens) (UniProt P51449); experiment: qHTS assay to identify small molecule antagonists of the retinoid-related orphan receptor gamma (ROR-gamma) signaling pathway (AID 1159521)
Procedure, shortened: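 Cells were plated, rested 4 h at 37 C, exposed to compounds for 2 h, then given 1 uM final doxycycline hyclate to induce RORγ expression. After 16 h, ONE-Glo luminescence from the ROR response element reporter was measured.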

[14] = qHTS assay to identify small molecule agonists of the AP-1 signaling pathway - cell viability counter screen (AID 1159525; calls by dose curve; further: nearly all actives have a fitted effect of over 55% in size)
Procedure, shortened: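 Intracellular ATP by Cell Titer Glo luminescence (30 min, RT) in the same ME-180 AP-1-bla wells after the 5 h compound exposure at 37 °C. Normalised to tetra n-octyl ammonium bromide and DMSO controls.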

[15] = biological target: Retinoic acid receptor RXR-alpha (Homo sapiens) (UniProt P19793); experiment: qHTS assay to identify small molecule agonists of the RXR signaling pathway (AID 1159527; calls by dose curve; further: on the % scale 0 is the no-effect control and ±100 the full control effect; nearly all actives have a fitted effect of over 35% in size)
Procedure, shortened: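 Cells plated at 2,000/well, rested 5 hr at 37 C, pin-dosed with DMSO compound solutions, incubated 16 hr, then loaded with B/G FRET substrate for 2 hr at RT before dual-emission fluorescence reading.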

[16] = biological target: Peroxisome proliferator-activated receptor delta (Homo sapiens) (UniProt Q03181); experiment: qHTS assay to identify small molecule antagonists of the peroxisome proliferator-activated receptor delta (PPARd) signaling pathway (AID 743215; active means well fitted inhibition curve with a large enough effect in the signal ratio in the repeat runs, not every such curve was filed as active; the % refers to the signal ratio;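 further: cells stimulated with agonist L165041 at 300 nM final during compound exposure; series mostly up to about 62 µM; on the % scale 0 is the no-effect control and ±100 the full control effect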)
Procedure, shortened: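 Plated HEK293H PPARd-bla cells rested 5 h at 37 C and 5% CO2. Compound, then agonist L165041 at 300 nM final, was added; 17 h at 37 C followed. Substrate loading, 2 h room temperature, fluorescence measured.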

[17] = biological target: Vitamin D3 receptor (Homo sapiens) (UniProt P11473); experiment: qHTS assay to identify small molecule antagonists of the vitamin D receptor (VDR) signaling pathway (AID 743223; active means well fitted inhibition curve with a large enough effect in the signal ratio in the repeat runs, not every such curve was filed as active; the % refers to the signal ratio; further: on the % scale 0 is the no-effect control and ±100 the full control effect)
Procedure, shortened: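 Cells carrying a VDR-driven beta-lactamase reporter (VDR-bla) were co-treated with compound and 3 nM final 1alpha,25-dihydroxyvitamin D3 for 16 h at 37C; reporter activity was measured as FRET substrate fluorescence after 2 h at room temperature.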

[18] = biological target: Bile acid receptor (Homo sapiens) (UniProt Q96RI1); experiment: qHTS assay to identify small molecule antagonists of the farnesoid-X-receptor (FXR) signaling pathway (AID 743217; active means well fitted inhibition curve with a large enough effect in the signal ratio in the repeat runs, not every such curve was filed as active; the % refers to the signal ratio; further: on the % scale 0 is the no-effect control and ±100 the full control effect)
Procedure, shortened: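 Screen of the Tox21 10K library in quantitative HTS format using FXR-UAS-bla HEK 293T reporter cells. Agonist chenodeoxycholic acid, 50 uM final, added with compounds; 16 h incubation at 37 °C; beta-lactamase FRET fluorescence measured.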

[19] = biological target: Bile acid receptor (Homo sapiens) (UniProt Q96RI1); experiment: qHTS assay to identify small molecule agonists of the farnesoid-X-receptor (FXR) signaling pathway (AID 743220; active means well fitted activation curve with a large enough effect in the signal ratio in the repeat runs, not every such curve was filed as active; the % refers to the signal ratio; further: on the % scale 0 is the no-effect control and ±100 the full control effect)
Procedure, shortened: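 FXR-UAS-bla HEK 293T cells carrying a UAS-driven beta-lactamase reporter were plated for 5 h at 37C/5% CO2, then exposed to DMSO-dissolved Tox21 10K compounds for 16 h at 37C. A LiveBLAzer B/G FRET substrate was loaded for 2 h at room temperature before fluorescence reading.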

Retinoic acid receptor RXR-alpha (Homo sapiens), sequence (P19793 whole entry, looked up): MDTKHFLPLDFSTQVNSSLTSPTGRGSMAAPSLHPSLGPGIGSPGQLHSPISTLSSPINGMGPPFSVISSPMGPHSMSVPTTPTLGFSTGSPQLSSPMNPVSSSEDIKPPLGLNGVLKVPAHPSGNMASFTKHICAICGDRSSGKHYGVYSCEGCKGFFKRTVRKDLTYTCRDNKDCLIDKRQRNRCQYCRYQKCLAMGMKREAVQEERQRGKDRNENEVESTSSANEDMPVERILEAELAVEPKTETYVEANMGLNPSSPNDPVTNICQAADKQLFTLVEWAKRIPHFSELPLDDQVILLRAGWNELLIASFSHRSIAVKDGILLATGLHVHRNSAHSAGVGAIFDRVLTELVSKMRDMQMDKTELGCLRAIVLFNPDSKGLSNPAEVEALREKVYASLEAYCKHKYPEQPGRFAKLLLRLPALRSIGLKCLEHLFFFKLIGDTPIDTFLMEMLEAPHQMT
Peroxisome proliferator-activated receptor delta (Homo sapiens), sequence (Q03181 whole entry, looked up): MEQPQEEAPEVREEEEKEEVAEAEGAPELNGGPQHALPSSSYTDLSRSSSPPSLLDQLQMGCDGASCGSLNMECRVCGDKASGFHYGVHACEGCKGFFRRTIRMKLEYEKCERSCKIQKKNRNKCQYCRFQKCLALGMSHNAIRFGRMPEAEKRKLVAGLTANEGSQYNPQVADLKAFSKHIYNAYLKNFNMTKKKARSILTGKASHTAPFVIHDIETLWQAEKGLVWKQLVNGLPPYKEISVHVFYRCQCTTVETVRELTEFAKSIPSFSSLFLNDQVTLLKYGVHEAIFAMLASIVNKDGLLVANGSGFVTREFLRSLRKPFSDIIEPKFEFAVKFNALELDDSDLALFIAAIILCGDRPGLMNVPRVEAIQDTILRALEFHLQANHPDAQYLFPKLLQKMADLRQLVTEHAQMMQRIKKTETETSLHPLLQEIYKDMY
Vitamin D3 receptor (Homo sapiens), sequence (P11473 whole entry, looked up): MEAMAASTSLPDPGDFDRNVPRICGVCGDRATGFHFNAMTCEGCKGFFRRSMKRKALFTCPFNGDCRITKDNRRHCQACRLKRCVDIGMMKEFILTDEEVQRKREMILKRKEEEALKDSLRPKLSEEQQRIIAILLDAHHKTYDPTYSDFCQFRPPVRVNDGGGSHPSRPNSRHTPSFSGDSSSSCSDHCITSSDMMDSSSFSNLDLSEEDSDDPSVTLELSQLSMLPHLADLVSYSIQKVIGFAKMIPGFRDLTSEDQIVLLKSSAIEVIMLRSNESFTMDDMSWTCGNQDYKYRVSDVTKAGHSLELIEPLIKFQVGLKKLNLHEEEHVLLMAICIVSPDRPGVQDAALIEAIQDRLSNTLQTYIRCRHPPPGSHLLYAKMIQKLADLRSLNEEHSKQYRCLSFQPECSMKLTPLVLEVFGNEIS
Bile acid receptor (Homo sapiens), sequence (Q96RI1 whole entry, looked up): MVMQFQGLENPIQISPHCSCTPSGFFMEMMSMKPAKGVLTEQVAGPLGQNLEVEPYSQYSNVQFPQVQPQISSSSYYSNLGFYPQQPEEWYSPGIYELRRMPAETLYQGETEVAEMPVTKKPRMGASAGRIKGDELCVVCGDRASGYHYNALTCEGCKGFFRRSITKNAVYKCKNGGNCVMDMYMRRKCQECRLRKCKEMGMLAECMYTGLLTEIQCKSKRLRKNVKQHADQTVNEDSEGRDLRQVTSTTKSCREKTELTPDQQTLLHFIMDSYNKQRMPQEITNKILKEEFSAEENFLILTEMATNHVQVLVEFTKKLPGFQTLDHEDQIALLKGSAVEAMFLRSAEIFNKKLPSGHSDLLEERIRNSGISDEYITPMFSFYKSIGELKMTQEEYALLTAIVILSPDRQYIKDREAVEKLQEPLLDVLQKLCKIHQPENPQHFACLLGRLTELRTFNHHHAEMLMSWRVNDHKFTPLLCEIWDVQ

Cc1c(Cn2ccnc2)c2ccccc2n1CCC(=O)O
inactive: Potency [1] | outcome [2] | Potency [3] | Potency [4] | Potency [5] | outcome [6] | Potency [7] | Potency [8] | Potency [9] | Potency [10] | outcome [11] | Potency [12] | Potency [13] | Potency [14] | Potency [15]

NCCCN(CCO)CCO
inactive: Potency [1] | outcome [2] | Potency [3] | outcome [16] | Potency [4] | Potency [5] | outcome [6] | Potency [17] | Potency [7] | Potency [8] | Potency [9] | Potency [10] | outcome [11] | Potency [12] | Potency [13] | Potency [14] | Potency [15]

O=C(C(=O)c1ccc(Br)cc1)c1ccc(Br)cc1
inactive: Potency [1] | outcome [2] | Potency [3] | outcome [16] | outcome [18] | Potency [4] | outcome [19] | Potency [5] | outcome [6] | Potency [17] | Potency [7] | Potency [8] | Potency [9] | Potency [10] | outcome [11] | activity, negative = cytotoxicity [12] -5.42% [at 19 µM] | activity change, negative = inhibition [13] 2.45% [at 19 µM] | viability change, negative = cytotoxic [14] 10.5% [at 15.8 µM] | activation [15] -4.31% [at 15.8 µM]

CC(C)c1ccccc1C(C)C
inactive: Potency [1] | outcome [2] | Potency [3] | outcome [16] | Potency [4] | Potency [5] | outcome [6] | Potency [17] | Potency [7] | Potency [8] | Potency [9] | Potency [10] | outcome [11] | Potency [12] | Potency [13] | Potency [14] | Potency [15]

NC[C@H]1O[C@H](O[C@H]2[C@H](O)[C@@H](O[C@H]3O[C@H](CO)[C@@H](O)[C@H](N)[C@H]3O)[C@H](N)C[C@@H]2N)[C@H](O)[C@@H](O)[C@@H]1O
inactive: activity change, negative = cytotoxicity [1] -7.03% [at 5.95 µM] | activation [2] -4.29% [at 5.95 µM] | viability change, negative = cytotoxic [3] -5.87% [at 6.26 µM] | activation [6] -7.13% [at 6.01 µM] | activity change, negative = inhibition [17] 5.88% [at 6.95 µM] | activity change, negative = cytotoxicity [7] -10.2% [at 5.95 µM] | viability change, negative = cytotoxic [8] 9.2% [at 6.95 µM] | activity, negative = cytotoxic [9] -4.89% [at 6.95 µM] | activation [10] -2.16% [at 6.95 µM] | activity change, negative = cytotoxicity [11] -9.96% [at 6.95 µM] | activity, negative = cytotoxicity [12] 1.78% [at 8.39 µM] | activity change, negative = inhibition [13] -16.2% [at 8.39 µM] | viability change, negative = cytotoxic [14] -4.71% [at 6.97 µM] | activation [15] 3.4% [at 6.98 µM]
